In PubChem BioAssay AID777 (Sanford-Burnham Center for Chemical Genomics, 2007):
The whole screen tested about 96,000 compounds, of which about 19,000 (20%) were called active.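 How the source made its calls: active means blocking of liver enzyme CYP2C9 beyond about 50% at 5 µM (limit read from the data); inactive means the rest.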 These entries were drawn from the full list.

Target: Cytochrome P450 2C9 (Homo sapiens) (UniProt P11712)
Experiment: blockers of cytochrome P450 2C9 activity – biochemical, luminescence, ADME assay, primary screen (AID 777)
Conditions: CYP2C9 Supersomes, luciferin-H conversion, at 5 µM, active compounds read high

Cytochrome P450 2C9 (Homo sapiens), sequence (P11712 whole entry, looked up): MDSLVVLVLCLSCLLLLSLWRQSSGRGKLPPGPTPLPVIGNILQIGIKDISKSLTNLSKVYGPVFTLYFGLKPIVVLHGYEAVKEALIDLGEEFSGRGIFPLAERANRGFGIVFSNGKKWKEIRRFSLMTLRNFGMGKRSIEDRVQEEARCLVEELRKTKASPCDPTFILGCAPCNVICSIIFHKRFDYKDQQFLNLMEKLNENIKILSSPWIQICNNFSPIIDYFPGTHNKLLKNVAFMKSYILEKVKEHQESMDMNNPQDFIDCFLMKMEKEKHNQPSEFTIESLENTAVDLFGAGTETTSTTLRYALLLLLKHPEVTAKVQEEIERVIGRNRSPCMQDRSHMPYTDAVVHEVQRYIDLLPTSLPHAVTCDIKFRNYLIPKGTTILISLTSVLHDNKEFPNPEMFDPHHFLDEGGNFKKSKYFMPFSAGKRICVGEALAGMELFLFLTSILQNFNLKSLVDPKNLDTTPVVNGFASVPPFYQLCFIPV

Row | SMILES | inhibition
1 | CC(C)CC(=O)N/C(N)=N/c1nc2ccccc2s1 | 27.6% (inactive)
2 | O=C(NC1CCCCC1)c1ccc(CNc2c(N3CCOCC3)c(=O)c2=O)cc1 | -23.2% (inactive)
3 | CN1CCN(C(=O)C2C3C=CC(C3)C2C(=O)O)CC1 (stereo not drawn) | -9.2% (inactive)
4 | Cc1cccc(-n2cnc(C(=O)Nc3cccnc3)c2)n1 | 88.2% (active)
5 | CCN1CCN(C(=O)CN(C)S(=O)(=O)c2ccc(OC)cc2)CC1 | -20.1% (inactive)
6 | Cc1ccc(C(=O)Nc2nnc(-c3ccncc3)s2)o1 | 93.1% (active)
7 | Clc1ccc(-n2nnnc2CN2CCCCC2)cc1Cl | 12.4% (inactive)
8 | COc1ncnc2c1N=C1CC(C)(C)CC(N)=C1S2 | 1.2% (inactive)
9 | O=C(Nc1nnc(SCc2ccc(Cl)cc2Cl)s1)C1COc2ccccc2O1 (stereo not drawn) | 67.2% (active)
10 | COc1ccc(CCNC(=O)CN2CCC(n3nnc4cc(F)ccc43)CC2)cc1OC | 28.1% (inactive)
11 | CCn1c(SCC(=O)c2ccc(Cl)s2)nnc1-c1cccs1 | 69.2% (active)
12 | Cc1nc2cc(-c3ccc(F)cc3)nn2c(N2CCOCC2)c1C | 8.9% (inactive)
13 | O=C(CSc1ncccn1)NCCc1ccccc1 | 17% (inactive)
14 | O=C(Cc1ccc(S(=O)(=O)N2CCOCC2)s1)NCCC(c1ccccc1)c1ccccc1 | 71.6% (active)
15 | c1ccc2[nH]c(-c3nc4ccccc4[nH]3)nc2c1 | 16.1% (inactive)
16 | COc1ccc(C(=O)Nc2nc(-c3ccc(OC)cc3)c(-c3ccc([N+](=O)[O-])cc3)s2)cc1 | 19.7% (inactive)
17 | Cc1cccc(NC(=O)c2ccc(OCC(=O)NCc3ccccc3)cc2)c1C | -9.9% (inactive)
18 | Cc1ccccc1NC(=O)C(C)c1ccc(-c2ccccc2)c(F)c1 (stereo not drawn) | 67.2% (active)
19 | CSc1cc(C)n(-c2ccccc2C)c(=S)c1C(C)=O | 14.1% (inactive)
20 | CNC(=O)Nc1cc(C(C)(C)C)no1 | 7.8% (inactive)
21 | O=C(N/N=C/c1ccc(O)cc1)/C(=C/c1ccc([N+](=O)[O-])cc1)NC(=O)c1ccccc1 | -2.6% (inactive)
22 | Cc1nnc(SCC(=O)N/N=C/c2cn(-c3ccccc3)nc2-c2ccc(F)cc2)n1-c1ccccc1 | 29.6% (inactive)
23 | Cc1ccsc1C(=O)OCC(=O)c1cc2ccccc2o1 | -30.4% (inactive)
24 | c1ccc2c(-c3nn4nnnc4c4ccccc34)cccc2c1 | 13.8% (inactive)
25 | COc1cc(/C=C(\C#N)c2nc3c(s2)CC(C)CC3)ccc1O (stereo not drawn) | -74.5% (inactive)

Row | SMILES | inhibition
26 | CCc1ccc(N(CC)c2ncnc3nc[nH]c23)cc1 | 3.4% (inactive)
27 | CCCCOc1ccc(C(=O)NCc2ccco2)cc1 | 15.5% (inactive)
28 | CSCc1cc(N2CCOCC2)nc(SCc2ccc(Cl)cc2Cl)n1 | 57.5% (active)
29 | O=C(Cn1nc(Cc2cccnc2)c2ccccc2c1=O)NCC1COc2ccccc2O1 (stereo not drawn) | 66.1% (active)
30 | Cc1ccc(CNC(=O)c2ccccc2CCc2ccccc2)cc1 | 29.1% (inactive)
31 | Cc1cccc(C)c1NC(=O)CCCSc1nnc(-c2ccco2)n1-c1ccccc1 | 25.6% (inactive)
32 | CCCCNC(=O)C1CCCN(S(=O)(=O)c2ccc(S(=O)(=O)NCC(C)C)cc2)C1 (stereo not drawn) | 46% (inactive)
33 | O/N=C1\CC2(Cc3nonc31)OCCO2 | 4% (inactive)
34 | O=C(NNS(=O)(=O)c1ccc(Cl)cc1)C1CCN(Cc2ccccc2)CC1 | 16.1% (inactive)
35 | Cn1cccc1C1(C(F)(F)F)NCCNC1=O (stereo not drawn) | 72% (active)
36 | Cc1ccc(/C=N/NC(=O)c2sccc2OCc2ccc(F)cc2)cc1 | 17.4% (inactive)
37 | O=C(NCc1ccc2c(c1)OCO2)c1ccc2c(c1)C(=O)N(CC1CCCO1)C2=O (stereo not drawn) | 2.3% (inactive)
38 | CCCc1nc(N)nc2c1C(=O)CC(C)(C)C2 | -35.3% (inactive)
39 | CCn1nnc(NC(=O)c2cc(Cl)c(OC)c(Cl)c2)n1 | -1.7% (inactive)
40 | CCCC(=O)N1c2ccccc2NC2=C(C(=O)CCC2)C1c1ccc(F)cc1 (stereo not drawn) | 8.5% (inactive)
41 | CC(=O)Oc1ccc(C(C)=O)c2c1OCCO2 | -9.3% (inactive)
42 | CCOc1cc2c(cc1OCC)C(C(=O)O)C(c1ccc(OC)c(O)c1)N(C)C2=O (stereo not drawn) | -10% (inactive)
43 | CCOC(=O)C1CCN(C(=O)C2CCN(S(=O)(=O)N3CCCC3)CC2)CC1 | 20.7% (inactive)
44 | Cc1ccoc1C(=O)Nc1cccc(Oc2ccccc2)c1 | 34% (inactive)
45 | Cc1ccc(Oc2ccc(N)cc2)cc1 | 29.2% (inactive)
46 | Cc1nc(NC(CC(C)C)C(=O)O)c2nc(C)oc2n1 (stereo not drawn) | 15.1% (inactive)
47 | CN1C(=O)CC(N2CCN(c3ccccn3)CC2)C1=O (stereo not drawn) | 7.7% (inactive)
48 | O=c1[nH]c(CSc2ncc(-c3ccc(F)cc3)n2Cc2ccco2)nc2ccccc12 | 21.2% (inactive)
49 | CC1CCc2c(sc3nc4n(c(=O)c23)CCS4)C1 (stereo not drawn) | 28.1% (inactive)
50 | Cn1c(=O)c2cn(-c3cccc4ccccc34)cc2n(C)c1=O | 71.3% (active)

Row | SMILES | inhibition
51 | O=C(O)C1CC=CCC1C(=O)Nc1ccccc1C(=O)N1CCN(c2ccccc2)CC1 (stereo not drawn) | 6% (inactive)
52 | CCOC(=O)c1c(N)c(C#N)nn1-c1ccccc1C(=O)OC | -2.3% (inactive)
53 | Cc1occc1C(=O)Nc1cccc(Cn2cccn2)c1 | 51.4% (active)
54 | CCCCN(CC)CCNC(=O)c1[nH]c(C)c(C(C)=O)c1C | -14.6% (inactive)
55 | COc1cccc(NC(=O)CN(C)S(=O)(=O)c2ccc(C)cc2)c1 | 19% (inactive)
56 | Cc1ccc(S(=O)(=O)N(CC(=O)NCCSC2CCCCC2)c2ccccc2F)cc1 | -9.7% (inactive)
57 | Clc1ccc(-c2nnc(-c3ccccc3)nc2N2CCSCC2)cc1 | 59.2% (active)
58 | CC(C)C(c1nnnn1Cc1ccccc1)N1CCC(C(N)=O)CC1 (stereo not drawn) | 10.7% (inactive)
59 | CCOC(=O)C(C)Oc1cccc2c(=O)n(CC(=O)N3CCc4ccccc43)ccc12 (stereo not drawn) | 9% (inactive)
60 | COc1ccc(OC)c(NC(=O)CC(Cc2ccccc2OC)C(=O)O)c1 (stereo not drawn) | 40.6% (inactive)
61 | O=C(/C=C/c1ccco1)Nc1cccc(-c2nc3ccccc3[nH]2)c1 | 81.3% (active)
62 | CCOc1ccc(NC(=O)CCS(=O)(=O)c2ccc3c(c2)CCCN3C(=O)CC)cc1 | -0.4% (inactive)
63 | CCCC(C(=O)n1nc(C)cc1C)C(NS(=O)(=O)c1ccc(C)cc1)c1ccccc1 (stereo not drawn) | -1.9% (inactive)
64 | CC(C)(C)Cc1nnc(NC(=O)c2cc(-c3ccccc3)nc3ccccc23)s1 | 11.3% (inactive)
65 | Cc1ccc(NC(=O)CCN2CCc3ccccc3C2)cc1 | 11.4% (inactive)
66 | CCOc1ccc(-c2nnn(CC(=O)N3CCN(c4ccc(F)cc4)CC3)n2)cc1OCC | -6.1% (inactive)
67 | COC(=O)c1ccc(Oc2nc(Nc3ccc(F)cc3)nc(N3CCCC3)n2)cc1 | 31.9% (inactive)
68 | CCCC(O)(c1ccc(OC)cc1)C(CN(C)C)c1ccccc1 (stereo not drawn) | -8.2% (inactive)
69 | O=S(=O)(c1ccc(F)cc1)n1ccc(-c2cnc(-c3ccccc3)s2)n1 | 53.9% (active)
70 | Cc1noc(/C=C/N(C)C)c1S(=O)(=O)N1CCCC(C(=O)NCc2ccco2)C1 (stereo not drawn) | 48.9% (inactive)
71 | CCC(C)c1ccc(O)c(/C=N/O)c1 (stereo not drawn) | 13.7% (inactive)
72 | CCSc1nc(=S)n(CC)c(C)c1C(C)=O | -26.9% (inactive)
73 | COc1ccc(-c2cc(C(F)(F)F)nc(S(C)(=O)=O)n2)cc1OC | 4.2% (inactive)
74 | C=C(Br)CN1CCN(CC(=C)Br)CC1 | -1.7% (inactive)
75 | CC(=O)c1c(C)[nH]c(C(=O)NCc2ccc(C)cc2)c1C | 49.2% (inactive)

Row | SMILES | inhibition
76 | CCC(C)(C)n1nnnc1C(c1cccs1)N1CCN(c2nc3ccccc3s2)CC1 (stereo not drawn) | 71% (active)
77 | CCCC(C(=O)NCc1ccco1)N(C(=O)CNS(=O)(=O)c1ccccc1)C1CCCC1 (stereo not drawn) | 40.6% (inactive)
78 | CCCCNC(=O)C1CCCNC1=O (stereo not drawn) | -10.4% (inactive)
79 | Cc1csc(NC(=O)C2CCCN2C(=O)OCC(C)C)n1 (stereo not drawn) | 21.7% (inactive)
80 | CC1CN(c2nc(-c3ccccc3)nnc2-c2ccccc2)CC(C)O1 (stereo not drawn) | 14.1% (inactive)
81 | CN(c1ccc(C(=O)NCc2ccccn2)cc1)S(C)(=O)=O | -10.8% (inactive)
82 | CCOc1cc(C(=O)Nc2ncccn2)cc(OCC)c1OCC | 3.1% (inactive)
83 | COc1ccc(C(=O)Nc2ccc(F)cc2F)cc1 | 15.2% (inactive)
84 | COc1ccccc1CNC(=O)C1CCN(S(C)(=O)=O)CC1 | -17.1% (inactive)
85 | CC1Cc2ccccc2N1C(=O)Cn1cnc2ccccc2c1=O (stereo not drawn) | 34.6% (inactive)
86 | CCOC(=O)c1cccc(NC(=O)CN(c2ccc(C)cc2)S(=O)(=O)c2c(C)noc2C)c1 | 65.9% (active)
87 | O=C(C1=C(O)C(=O)N(Cc2ccccc2)C1c1ccco1)c1ccco1 (stereo not drawn) | 24% (inactive)
88 | Cn1c(=N)n(CC(O)c2ccccc2)c2ccccc21 (stereo not drawn) | -27.2% (inactive)
89 | COc1cc(OC)c(C(=O)NC2CCCCCC2)cc1OC | 34.4% (inactive)
90 | COc1ccc(C(c2nnnn2Cc2cccs2)N2CCN(c3ccccc3)CC2)cc1OC (stereo not drawn) | 61.5% (active)
91 | CN(C)S(=O)(=O)c1ccc(Oc2ccc(S(=O)(=O)N(C)C)cc2)cc1 | 13.3% (inactive)
92 | Cc1cc(C)cc(OCc2nnc(SCC(=O)OC3CCCCC3)o2)c1 | -1.3% (inactive)
93 | COC(=O)c1cc(NC(=O)C2C3C=CC(C3)C2C(=O)O)cc(C(=O)OC)c1 (stereo not drawn) | 64.3% (active)
94 | COCc1cc(C)nc(Nc2cc(C)ccc2C)c1C#N | 15.6% (inactive)
95 | CN1CCN(S(=O)(=O)c2ccc3[nH]cc(C(=O)O)c(=O)c3c2)CC1 | 2.4% (inactive)
96 | O=C(CCn1c(=S)[nH]c2ccccc2c1=O)NCCCN1CCCC1=O | -4.6% (inactive)
97 | Cc1cccc(N2C(=O)C3C(c4ccccc4)OC4(C(=O)c5ccccc5C4=O)C3C2=O)c1 (stereo not drawn) | -8.4% (inactive)
98 | CCOc1ccc(CN2CCCN(C)CC2)cc1 | -7.8% (inactive)
